Data published in PubChem BioAssay AID1159580 (chemical genetic matrix, 2015).
“And” between values parts separate entries of the source, which are not always exact repeats. Identical values can stand only once. Out of some 5,500 compounds screened, about 2,000 (36%) were called active. About 18% were inconclusive and are not listed. No stated cut-off is given here; in the data, active means normalized growth mostly below about 0.91 (no sharp cut-off); inconclusive means no clear call, values can overlap the other calls; inactive means mostly above about 0.92. The list shows a part of the results.

Assay: chemical genetic growth profiling, strain panel (AID 1159580);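 further: tested at 20 µM; growth read once vehicle control cultures reached saturation at 30 °C; 1 = growth at the plate median or of vehicle wells; lower values mean less growth of the strain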
Details: growth OD

Measured: normalized growth

CN(C)C(=O)Oc1cccc([N+](C)(C)C)c1
inactive: S. cerevisiae deletion strains, locus YJR075W, strain HOC1, active compounds read low 1.02 | S. cerevisiae deletion strains, locus YKL009W, strain mrt4, active compounds read low 0.969 | S. cerevisiae deletion strains, locus YKL068W, active compounds read low 0.988 | S. cerevisiae deletion strains, locus YKL085W, strain MDH1 (second series), active compounds read low 0.985 | S. cerevisiae deletion strains, locus YKL085W, strain MDH1, active compounds read low 0.985 | S. cerevisiae deletion strains, locus YKL160W, strain elf1, active compounds read low 0.996 | S. cerevisiae deletion strains, locus YKL190W, strain CNB1, active compounds read low 1 | S. cerevisiae deletion strains, locus YKR001C, strain vps1, active compounds read low 0.983 | S. cerevisiae deletion strains, locus YKR026C, strain gcn3, active compounds read low 0.984 | S. cerevisiae deletion strains, locus YKR091W, strain srl3, active compounds read low 0.995 | S. cerevisiae deletion strains, locus YLL001W, strain dnm1, active compounds read low 0.988 | S. cerevisiae deletion strains, locus YLL026W, active compounds read low 1 | S. cerevisiae deletion strains, locus YLL041C, strain sdh2, active compounds read low 1.01 | S. cerevisiae deletion strains, locus YLR027C, strain aat2, active compounds read low 0.984 | S. cerevisiae deletion strains, locus YLR039C, strain RIC1, active compounds read low 0.985 | S. cerevisiae deletion strains, locus YLR058C, strain SHM2, active compounds read low 0.996 | S. cerevisiae deletion strains, locus YLR102C, strain apc9, active compounds read low 0.995 | S. cerevisiae deletion strains, locus YLR113W, strain HOG1, active compounds read low 0.989 | S. cerevisiae deletion strains, locus YLR221C, strain rsa3, active compounds read low 0.99 | S. cerevisiae deletion strains, locus YLR258W, strain gsy2, active compounds read low 1 | S. cerevisiae deletion strains, locus YLR262C, strain YPT6 (second series), active compounds read low 1 | S. cerevisiae deletion strains, locus YLR262C, strain YPT6, active compounds read low 1.02 | S. cerevisiae deletion strains, locus YLR268W, strain sec22, active compounds read low 0.956 | S. cerevisiae deletion strains, locus YLR320W, strain mms22, active compounds read low 0.996 | S. cerevisiae deletion strains, locus YLR330W, strain CHS5, active compounds read low 0.982 | S. cerevisiae deletion strains, locus YLR342W, strain FKS1 (second series), active compounds read low 0.998 | S. cerevisiae deletion strains, locus YLR342W, strain FKS1, active compounds read low 1.01 | S. cerevisiae deletion strains, locus YLR357W, strain rsc2, active compounds read low 0.964 | S. cerevisiae deletion strains, locus YLR370C, strain arc18, active compounds read low 1 | S. cerevisiae deletion strains, locus YLR371W, strain rom2, active compounds read low 0.983 | S. cerevisiae deletion strains, locus YLR384C, strain iki3, active compounds read low 1 | S. cerevisiae deletion strains, locus YLR418C, strain cdc73, active compounds read low 0.972 | S. cerevisiae deletion strains, locus YML016C, strain PPZ1, active compounds read low 0.987 | S. cerevisiae deletion strains, locus YML032C, strain rad52, active compounds read low 0.982 | S. cerevisiae deletion strains, locus YML120C, strain ndi1, active compounds read low 0.999 | S. cerevisiae deletion strains, locus YML124C, strain tub3, active compounds read low 0.984 | S. cerevisiae deletion strains, locus YMR058W, strain fet3, active compounds read low 1.01 | S. cerevisiae deletion strains, locus YMR078C, strain ctf18, active compounds read low 0.984 | S. cerevisiae deletion strains, locus YMR125W, strain sto1, active compounds read low 0.976 | S. cerevisiae deletion strains, locus YMR129W, active compounds read low 0.997 | S. cerevisiae deletion strains, locus YMR205C, strain PFK2, active compounds read low 0.994 | S. cerevisiae deletion strains, locus YMR223W, strain ubp8, active compounds read low 0.995 | S. cerevisiae deletion strains, locus YMR231W, strain pep5, active compounds read low 0.999 | S. cerevisiae deletion strains, locus YMR263W, strain SAP30, active compounds read low 0.996 and 1.01 | S. cerevisiae deletion strains, locus YMR307W, strain GAS1, active compounds read low 0.984 and 1.02 | S. cerevisiae deletion strains, locus YNL067W, strain RPL9B, active compounds read low 1.01 | S. cerevisiae deletion strains, locus YNL071W, strain lat1, active compounds read low 1.01 | S. cerevisiae deletion strains, locus YNL153C, strain GIM3, active compounds read low 1.01 | S. cerevisiae deletion strains, locus YNL175C, strain NOP13, active compounds read low 1.01 | S. cerevisiae deletion strains, locus YNL183C, strain NPR1, active compounds read low 0.953 | S. cerevisiae deletion strains, locus YNL197C, strain WHI3, active compounds read low 1.02 | S. cerevisiae deletion strains, locus YNL209W, strain ssb2, active compounds read low 0.994 | S. cerevisiae deletion strains, locus YNL224C, strain SQS1, active compounds read low 1 | S. cerevisiae deletion strains, locus YNL233W, strain BNI4, active compounds read low 0.988 | S. cerevisiae deletion strains, locus YNL248C, strain rpa49, active compounds read low 0.99 | S. cerevisiae deletion strains, locus YNL250W, strain rad50, active compounds read low 0.978 | S. cerevisiae deletion strains, locus YNL271C, strain bni1, active compounds read low 0.983 | S. cerevisiae deletion strains, locus YNL298W, strain CLA4, active compounds read low 0.979 | S. cerevisiae deletion strains, locus YNL307C, strain MCK1, active compounds read low 0.982 | S. cerevisiae deletion strains, locus YNL322C, strain KRE1 (second series), active compounds read low 0.989 | S. cerevisiae deletion strains, locus YNR049C, strain mso1, active compounds read low 0.98 | S. cerevisiae deletion strains, locus YNR052C, strain pop2, active compounds read low 0.982 | S. cerevisiae deletion strains, locus YOL006C, strain TOP1, active compounds read low 1.03 | S. cerevisiae deletion strains, locus YOL012C, strain htz1 1.09 | S. cerevisiae deletion strains, locus YOL147C, strain pex11, active compounds read low 0.985 | S. cerevisiae deletion strains, locus YOR001W, strain rrp6, active compounds read low 0.989 | S. cerevisiae deletion strains, locus YOR061W, strain CKA2, active compounds read low 0.987 | S. cerevisiae deletion strains, locus YOR069W, strain VPS5, active compounds read low 0.986 | S. cerevisiae deletion strains, locus YOR070C, strain gyp1, active compounds read low 1 | S. cerevisiae deletion strains, locus YOR080W, strain dia2, active compounds read low 0.996 | S. cerevisiae deletion strains, locus YOR083W, strain WHI5 (second series), active compounds read low 1.01 | S. cerevisiae deletion strains, locus YOR083W, strain WHI5, active compounds read low 0.998 | S. cerevisiae deletion strains, locus YOR106W, strain vam3, active compounds read low 0.998 | S. cerevisiae deletion strains, locus YOR136W, strain idh2, active compounds read low 0.992 | S. cerevisiae deletion strains, locus YOR144C, strain elg1, active compounds read low 0.994 | S. cerevisiae deletion strains, locus YOR184W, strain ser1, active compounds read low 0.99 | S. cerevisiae deletion strains, locus YOR231W, strain MKK1, active compounds read low 1.02 | S. cerevisiae deletion strains, locus YOR265W, strain rbl2, active compounds read low 0.996 | S. cerevisiae deletion strains, locus YOR270C, strain vph1, active compounds read low 1.03 | S. cerevisiae deletion strains, locus YOR290C, strain snf2, active compounds read low 1.01 | S. cerevisiae deletion strains, locus YOR316C, strain cot1, active compounds read low 0.994 | S. cerevisiae deletion strains, locus YPL051W, strain arl3, active compounds read low 1 | S. cerevisiae deletion strains, locus YPL055C, strain LGE1, active compounds read low 1.02 | S. cerevisiae deletion strains, locus YPL078C, strain atp4, active compounds read low 0.994 | S. cerevisiae deletion strains, locus YPL106C, strain sse1, active compounds read low 0.973 | S. cerevisiae deletion strains, locus YPL240C, strain hsp82, active compounds read low 1 | S. cerevisiae deletion strains, locus YPL241C, strain CIN2, active compounds read low 1 | S. cerevisiae deletion strains, locus YPL256C, strain CLN2, active compounds read low 0.986 | S. cerevisiae deletion strains, locus YPR119W, strain clb2, active compounds read low 0.995 | S. cerevisiae deletion strains, locus YPR141C, strain kar3, active compounds read low 0.978 | S. cerevisiae deletion strains, locus YPR163C, strain tif3, active compounds read low 0.984 | S. cerevisiae deletion strains, locus YPR167C, strain met16, active compounds read low 0.984 | S. cerevisiae deletion strains, strain wtn01, active compounds read low 0.964 | S. cerevisiae strains, strain wild type, active compounds read low 1.01
